IL1B secr inh – inflammasome signaling inhibition, IL-1 beta readout; THP-1 LPS/ATP IL-1B secretion, AlphaLISA, 16 h; stronger effect = lower value; actives 4.7% (n = 360,000); activity change, % at 57.5 µM; in the data active means activity change below about -50%; inconclusive means mostly about -30% to -49%
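Secreted IL-1B measured by AlphaLISA bead assay after 16 h compound exposure of THP-1 cells; compounds (final up to 57.5 uM) added 1 h before LPS (250 ng/mL) and ATP (1.25 mM) stimulation; lower signal means less secretion.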
DT40 TDP1 no CPT – qHTS for Inhibitors of human tyrosyl-DNA phosphodiesterase 1 (TDP1): qHTS in cells in absence of CPT; actives 15% (n = 420,000); DT40 Tdp1-/- hTDP1 cells, no CPT, ATP luminescence, 48 h; Potency, µM (series often up to 46.2 µM), for inactives: at the highest dose activity change, negative = growth inhibition, most hits filed as inhibitors; further: potency means the concentration at half of the fitted maximal effect; nearly all actives have a fitted effect of over 55% in size
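Seeded 400 DT40-hTDP1 cells/well (vehicle DMSO, no 20 nM CPT); pinned compounds; ≥48 hr at 37 °C; CellTiter-Glo luminescence as viability measure.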
HT1080 IDH1KD tx – kills HT-1080 cells with IDH1 knockdown; actives 2% (n = 360,000); Potency, µM (doses to about 46.1 µM), inactives show at the highest dose activity, negative = toxicity, usual class: cytotoxic; HT-1080 IDH1 knockdown viability, ATP luminescence, 48 h;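 further: potency means the concentration at half of the fitted maximal effect; 0% = DMSO wells and -100% = cell-free medium wells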
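Using the IDH1-knockdown HT-1080 line run in the same batch and compound series as the NT line, viability after 48 h at 37 °C was determined by CellTiter-Glo luminescence and expressed as % activity.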
DT40 TDP1 CPT – DT40-hTDP1 cell growth loss with CPT; chicken DT40 Tdp1-/-;hTDP1 cells + 20 nM CPT, ATP luminescence, 48 h; Potency, µM (doses to about 46.2 µM), for inactives: at the highest dose activity change, negative = growth inhibition, usual class: inhibitors; actives 12% (n = 420,000); AID 686979; further: potency means the concentration at half of the fitted maximal effect; nearly all actives have a fitted effect of over 55% in size
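Chicken DT40 Tdp1-/- cells complemented with human TDP1, 400 cells/well, exposed to compounds plus 20 nM camptothecin for at least 48 h at 37 C; viability read as ATP content by CellTiter-Glo luminescence.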
HT1080-NT tox – kills 2HG-producing HT-1080-NT fibrosarcoma cells | AID 686970 | HT-1080-NT fibrosarcoma viability, CellTiter-Glo ATP luminescence, 48 h | actives 1.6% (n = 360,000) | Potency, µM (highest dose often 46.1 µM), without a hit: top-dose activity, negative = less viability, usual class: cytotoxic;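 further: NT is the 2HG producing partner of a matched IDH1 knockdown line; potency means the concentration at half of the fitted maximal effect; 0% = DMSO-treated cells and -100% = media-only wells without cells; nearly all actives have a fitted effect of over 55% in size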
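Viability of the 2HG-overproducing fibrosarcoma line after 48 hours of compound exposure at 37 degrees C was determined by luminescence with CellTiter-Glo, and concentration-effect curves were then fitted and categorized.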
* marks the source's active call; other numbers are inactive results; ? = inconclusive; · = not tested or not shown; [ ] = dose if it differs, or a comment. This is a sample that favours compounds with a hit; in the whole collection about 19% have one here. Unless noted, the call rests on the fitted dose curve; in most records, active means well fitted curve in the direction sought with a large enough effect; inconclusive means small, poorly fitted or top-dose-only effect, or another doubt; inactive means no such curve, though single readings can be large; an effect the other way counts as inactive or inconclusive. Unless noted, on the % scale 0 is the no-effect control and ±100 the full control effect.

SMILES	IL1B secr inh	DT40 TDP1 no CPT	HT1080 IDH1KD tx	DT40 TDP1 CPT	HT1080-NT tox
Cc1ccc(CN2CCC(CNC(=O)Nc3ccccc3F)CC2)cc1	-53*	?	-10%	1%	-13%
Cc1cccc(NC(=O)Cc2nnc(NC(=O)Nc3ccccc3F)s2)c1	4	-12%	2%	-6%	4%
COc1ccc(C(=O)Nc2nc(-c3nnn(-c4cc(OC)ccc4OC)c3C)ns2)cc1	·	16µM*	·	16µM*	·
O=C(CCCCCBr)N1CCC(CC2CC(c3cccc(Br)c3)=NO2)(C(=O)NCC2CCCCC2)CC1 (stereo not drawn)	?	21µM*	-5%	?	?
Cn1ccc2c(OCC(=O)Nc3ccc(OC(F)(F)F)cc3)cccc2c1=O	·	7.3µM*	·	12µM*	·
CCOC(=O)c1cccc(NC(=O)C2CCC(CNc3c(N4CCOCC4)c(=O)c3=O)CC2)c1 (stereo not drawn)	-11	-1%	2%	-3%	18%
OCCN1CCN(C(=S)c2ccc(Cl)c(Cl)c2)CC1	-11	18µM*	2%	18µM*	-2%
O=C(NC1(C(F)(F)F)NC(=O)N(CCc2ccccc2)C1=O)c1ccccc1F (stereo not drawn)	·	-7%	·	-23%	·
O=C(COc1ccc(C(=O)c2ccc(F)cc2)cc1)Nc1cccc(S(=O)(=O)N2CCOCC2)c1	?	12µM*	-13%	23µM*	-12%
COc1ccc(O)c(CNc2ccccc2F)c1	-20	?	19%	-16%	9%
Cc1ccc(CN(Cc2ccco2)S(=O)(=O)c2ccc(S(=O)(=O)NCC3CCCO3)cc2)cc1 (stereo not drawn)	-6	?	0%	?	-2%
O=C(CN1C(=O)c2cccnc2Oc2ccc(Cl)cc21)NCCC1=CCCCC1	28	-6%	22%	?	2%
O=C(c1ccccc1CCc1ccccc1)N1CCOCC1	-16	0%	9%	-4%	11%
Cc1cc(C(=O)CSc2nncs2)c(C)n1-c1ccc2c(c1)OCO2	-69*	18µM*	-7%	21µM*	?
CCCSc1nnc(-c2cccc(S(=O)(=O)N(C)C)c2)n1-c1cc(OC)ccc1OC	5	11µM*	8%	11µM*	9%
CSc1nc(S(=O)(=O)c2ccc(C)cc2)c(Cl)s1	-16	0%	-9%	1%	0%
C=CCn1c(O)c(N=NC(=O)c2cccnc2)c2cc(Br)ccc21	19	-25%	12%	-25%	10%
C=CC[n+]1c(-c2ccccc2)csc1NC(C)(C)C	-19	-24%	-4%	5%	1%
COc1ccccc1OCc1nn[nH]n1	13	2%	?	1%	12%
Cc1ccc(-c2noc(-c3ccccc3C(=O)NCc3ccco3)n2)cc1	-15	?	-6%	?	1%
COCCn1c(C)cc(/C=C2/SC(=O)N(C(C)C(=O)OC)C2=O)c1C (stereo not drawn)	-2	26µM*	10%	?	11%
COc1cccc(C(C)(O)c2nc(-c3ccc(F)c(Cl)c3)cs2)c1 (stereo not drawn)	-23	?	-28%	?	?
COc1cccc(Nc2ncc3nc(-c4cccs4)c(=O)n(-c4ccccc4)c3n2)c1	·	?	·	-12%	·
O=C(CC1C[C@H](C(=O)N2CCCCC2)[C@@]2(CCc3ccccc3)c3[nH]c4ccccc4c3CCN2C1=O)NCc1ccco1 (stereo partly drawn)	-60*	21µM*	-1%	13µM*	-1%
CC1Cc2ccccc2N1C(=O)CN1CCN(S(=O)(=O)c2ccc3c(c2)OCCCO3)CC1 (stereo not drawn)	?	?	-1%	-23%	-3%
SMILES	IL1B secr inh	DT40 TDP1 no CPT	HT1080 IDH1KD tx	DT40 TDP1 CPT	HT1080-NT tox
O=C(COc1ccccc1C(=O)Nc1ccccc1)Nc1cccc(Cl)c1	·	18µM*	-17%	18µM*	-27%
O=C(Cc1ccc(Cl)cc1)N/N=C/c1c(Cl)cccc1Cl	14	?	18%	-20%	12%
O=C(Nc1cccc(C(F)(F)F)c1)C1CCCN(S(=O)(=O)c2cccc3nsnc23)C1 (stereo not drawn)	·	21µM*	·	16µM*	·
Cc1cc(NC(=O)c2ccc(NC(=O)C3CCCO3)cc2)ccc1Br (stereo not drawn)	59	23µM*	?	?	?
CCC(=O)Nc1cccc(NC(=O)c2cccc([N+](=O)[O-])c2C)c1	3	23µM*	-1%	?	-2%
C=C(C)Cn1c(C2CC(=O)N(c3ccccc3F)C2)nc2ccccc21 (stereo not drawn)	-12	?	0%	?	-4%
CCC(C(=O)NC1CCCC1)N(C(=O)c1snc(C(N)=O)c1N)c1ccc(C)cc1C (stereo not drawn)	-8	18µM*	16%	?	20%
CC(=O)N1CCN(c2ccc(NC(=O)c3cccc(Cl)c3Cl)cc2)CC1	-2	-21%	3%	-20%	-11%
CN(CC(=O)Nc1cccc(F)c1)C(=O)Cc1n[nH]c(=O)c2ccccc12	-3	0%	2%	?	-1%
CCC(=C(c1ccc(OC)cc1)c1ccc(OC)cc1)c1cn(CC(O)CN2CCN(C)CC2)c2ccccc12 (stereo not drawn)	-106*	13µM*	-8%	10µM*	-6%
Cc1nnc(N/N=C/C(C)c2ccccc2)[nH]c1=O (stereo not drawn)	-100*	1%	-17%	2%	?
CCOC(=O)c1[nH]c2ccc(F)cc2c1NC(=O)CCN1CCOCC1	7	13%	11%	4%	10%
COc1cccc(N2C(=O)C(CC(=O)Nc3ccc(F)cc3)N(C3CCCCC3)C2=O)c1 (stereo not drawn)	4	-15%	3%[9.24 µM]	-5%	-6%
Cc1nn(-c2ccccc2)c2c1N(CCCC(=O)NCc1ccc(OC(C)C)cc1)C(=O)CS2	·	7.3µM*	·	15µM*	·
CC(=O)N1CCN(c2ccc(NC(=O)c3ccc(C(C)(C)C)cc3)cc2)CC1	-95*	26µM*	?	?	?

Screening results deposited in PubChem by National Center for Advancing Translational Sciences (NCATS).
